This is a sample that favours compounds with a hit; in the whole collection about 2.4% have one here.
D2 PAM-1: Beta-Arrestin HTS for Positive Allosteric Modulators of the Human D2 Dopamine Receptor: Potentiators; AID 624464, 2012; potentiation, % (concentration not given with the values); DiscoveRx D2 beta-arrestin cells, luminescence, 90 min; 100% = 57 uM dopamine signal; D(2) dopamine receptor (Homo sapiens), P14416; actives 0.23% (n = 360,000); in the data active = potentiation above about 50%; inconclusive = mostly about 30% to 49%
Target sequence (P14416 whole entry, looked up): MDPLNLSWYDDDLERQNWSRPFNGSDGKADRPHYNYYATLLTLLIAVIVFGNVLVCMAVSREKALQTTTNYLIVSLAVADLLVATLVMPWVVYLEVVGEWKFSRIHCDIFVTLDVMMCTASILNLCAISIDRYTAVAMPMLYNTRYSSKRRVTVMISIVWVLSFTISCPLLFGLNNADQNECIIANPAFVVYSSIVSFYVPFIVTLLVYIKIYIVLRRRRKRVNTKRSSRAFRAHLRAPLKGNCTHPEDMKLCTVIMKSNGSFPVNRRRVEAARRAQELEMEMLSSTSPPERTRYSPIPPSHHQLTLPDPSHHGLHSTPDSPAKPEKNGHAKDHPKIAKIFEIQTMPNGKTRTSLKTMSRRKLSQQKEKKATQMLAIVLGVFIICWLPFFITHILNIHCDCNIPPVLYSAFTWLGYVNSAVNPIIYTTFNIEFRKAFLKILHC
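D2 cells co-treated with compound plus 50 nM dopamine (EC20) for 90 min at 37 deg C to detect potentiation. Beta-arrestin recruitment was read as enzyme-fragment luminescence after 1 h at ambient temperature. Full response was set by 57 uM dopamine.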
D2 ag-1: HTS Assay for Allosteric Agonists of the Human D2 Dopamine Receptor: Primary Screen for Agonists; D(2) dopamine receptor (Homo sapiens), P14416; actives 0.53% (n = 340,000); AID 485358, 2010; HEK293 T-REx D2 cells, calcium flux agonist mode; activation, % at 2 µM;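 active = activation over 3 SD above normal in the single-dose calcium agonist read, cut at about 30% in these data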
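Tetracycline-induced HEK293 T-REx cells with force-coupled D2 receptor, plated overnight at 30 C, loaded with no-wash calcium dye. After a 10 s baseline, compound was pin-added and calcium flux read kinetically for 180 s; calcium rises flagged agonists.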
D2 ag-2: Beta-Arrestin HTS for Positive Allosteric Modulators of the Human D2 Dopamine Receptor: Agonists | D(2) dopamine receptor (Homo sapiens), P14416 | DiscoveRx PathHunter D2 beta-arrestin, luminescence, 90 min; 100% = 57 uM dopamine signal | activation, % (concentration not given with the values) | actives 0.084% (n = 360,000) | AID 624465, 2012; in the data active = activation above about 40%; inconclusive = between about 15% and that limit
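DiscoveRx PathHunter D2 beta-arrestin cells (2,100/well) attached overnight, then compound-stimulated 90 min at 37 C in HBSS/10 mM HEPES/0.1% Tween-20 buffer; beta-galactosidase complementation read by luminescence after 1 h at ambient temperature. Dopamine 57 uM final (EC100) as control.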
D2 PAM-2: HTS Assay for Positive Allosteric Modulators of the Human D2 Dopamine Receptor: Primary Screen for Potentiators; actives 0.34% (n = 340,000); potentiation, % at 10 µM; HEK293 T-REx D2, calcium flux, EC20 dopamine potentiation; D(2) dopamine receptor (Homo sapiens), P14416;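 active = potentiation over 3 SD above the plate norm, cut at about 30% in these data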
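Cells plated with tetracycline inducer and held overnight at 30 C; calcium dye loaded 30–90 min at room temperature; baseline taken, compound added and read 180 s; EC20 dopamine then added and read 180 s.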
D2 antag: HTS Assay for Allosteric Antagonists of the Human D2 Dopamine Receptor: Primary Screen for Antagonists | inhibition, % at 10 µM | D(2) dopamine receptor (Homo sapiens), P14416 | AID 485344, 2010 | actives 2% (n = 340,000) | HEK293 TREx D2 cells, calcium flux, dopamine EC80; in the data active = inhibition above about 30%; inactive = below that, where a call was filed
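Inhibition of EC80 dopamine-driven calcium flux, recorded kinetically, defines activity here; cells are a tetracycline-induced HEK293 T-REx line expressing force-coupled D2.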
Of the large screens only hits and unclear results are named; the others gave an inactive call.

COC(=O)CN(c1ccccc1F)S(=O)(=O)c1ccccc1	none
COc1ccc(/C=C2\SC(c3ccc(C)cc3)=NC2=O)cc1OC	none
COc1ccc(-c2[nH]ncc2CN2CCCC(C(=O)c3ccc(OC)cc3OC)C2)cc1 (configuration not stated)	none
COc1cc(/C=C/C(=O)Nc2ccc3nc4n(c(=O)c3c2)CCCC4)cc(OC)c1OC	none
O=C(CCS(=O)(=O)c1ccc(Cl)cc1)Nc1nnc(-c2cccs2)o1	none
COc1ccccc1-c1cc(C(=O)N/N=C/c2ccoc2)c2ccccc2n1	D2 antag 79
c1ccc(CN2CCN(c3ncccn3)CC2)nc1	D2 ag-1 48, D2 antag 37 (no result: D2 PAM-1, D2 ag-2)
COCCSc1ccccc1C(=O)N1CCN(c2ccccc2OC)CC1	D2 antag 38
COc1cccc(/C=C/C(=O)Nc2ccc3c(c2)OCCO3)c1OC	D2 antag 69
Cn1nccc1NC(=O)Nc1ccccc1	none
COc1cc2c(cc1OC)CN(Cc1ccc(C)cc1)CC2	D2 antag 56
CCN(CC)S(=O)(=O)c1ccc(OCC(=O)NC(=O)c2ccccc2OC)c([N+](=O)[O-])c1	D2 PAM-1 55
O=C(Nc1cccc(Cl)c1)c1nc[nH]c1C(=O)NCCCCNC(=O)c1[nH]cnc1C(=O)Nc1cccc(Cl)c1	none (no result: D2 ag-1, D2 PAM-2, D2 antag)
CC(=O)NC(CCS(C)(=O)=O)C(=O)Nc1ccccc1Cl (configuration not stated)	none
CCOC1(OCC)C(c2ccc(Cl)cc2)C(C#N)(C#N)C1(OCC)OCC (configuration not stated)	D2 antag 38
COc1ccc(S(=O)(=O)Nc2ccc(N3CCOCC3)cc2)cc1[N+](=O)[O-]	none
O=C(NCCC1=CCCCC1)c1cc2ccccc2oc1=O	none (no result: D2 ag-1, D2 PAM-2, D2 antag)
Clc1cccc(Nc2ncnc3ccc(Br)cc23)c1	none
CCCCN1C(=O)c2ccc(C(=O)Nc3ccccc3N3CCOCC3)cc2C1=O	D2 antag 44
CCN(CC)CCOc1nnc(-c2ccc(C)cc2)c2ccccc12	D2 antag 35.6
O=C(c1ccc(Cl)cc1)C1CCN(Cc2ccccc2)CC1	D2 antag 81
CSCCC(NC(=O)c1ccccc1)C(=O)NCC(C)(C)N1CCOCC1 (configuration not stated)	none
Cc1oc(-c2ccccc2)nc1CSc1nc2c(c(=O)[nH]1)CCC2	D2 antag 35
COCCC1CCCCN1C(=O)c1ccc(OC)c(OC2CCN(C(C)=O)CC2)c1 (configuration not stated)	none (no result: D2 ag-1, D2 PAM-2, D2 antag)
NS(=O)(=O)c1ccc(N/N=C/c2cn(-c3ccccc3)nc2-c2ccccc2)c([N+](=O)[O-])c1	none (no result: D2 ag-1, D2 PAM-2, D2 antag)
COc1ccc(-n2nc([N+](=O)[O-])c(=NC3CCN(Cc4ccccc4)CC3)n2O)cc1	D2 ag-2 inconclusive, D2 antag 71
CC1CN(C)C(C)CC1OC(=O)C(c1ccccc1)c1ccccc1 (configuration not stated)	none (no result: D2 ag-1, D2 PAM-2, D2 antag)
Cc1ccc(NCC(=O)N/N=C/c2ccncc2)cc1	D2 antag 49
Cc1ccc(N=C(NO)c2nonc2N)c(C)c1	none
O=C(O)c1nc(-c2ccccc2)n(-c2ccccc2)n1	none
O=C(CN1CCOCC1)Nc1ncc(Cc2cccc3ccccc23)s1	D2 antag 42
COc1ccc(C2/C(=C(/O)c3ccc(S(=O)(=O)N4CCOCC4)cc3)C(=O)C(=O)N2CCN2CCOCC2)cc1 (configuration not stated)	D2 antag 40
CC(=O)c1ccc(N2CCN(C(=O)Cn3ncc4c3-c3ccccc3OC4)CC2)cc1	none (no result: D2 PAM-1, D2 ag-2, D2 antag)
CN(c1ccccc1)S(=O)(=O)c1cccc(NC(=O)CC(C)(C)C)c1	none
COCCN1C(=O)/C(=C/c2ccc(N3CCCC3)cc2C)SC1=S	D2 ag-1 37
COc1ccc(NC(=O)N2CCCCC2c2cccnc2)cc1 (configuration not stated)	none
COc1c2c(cc3oc(=O)ccc13)OC(C)(C)C=C2	D2 antag 33
C=CCNCCOc1ccc(C)cc1[N+](=O)[O-]	D2 antag 45.8
c1ccc2c(OCCCN3CCCCCC3)cccc2c1	D2 antag 74
Cc1cccc[n+]1CC(=O)Nc1ccc([N+](=O)[O-])cc1	none
Cc1c(Br)c([N+](=O)[O-])nn1CC(=O)N1CCCc2ccccc21	D2 PAM-2 34
O=C(Nc1ncc(S(=O)(=O)c2ccc([N+](=O)[O-])cc2)s1)c1ccc2ccccc2c1	D2 PAM-1 73 (no result: D2 ag-1, D2 PAM-2, D2 antag)
CSc1nc2ccc(NC(=O)c3ccc(F)c(F)c3)cc2s1	none
C1=C(c2ccccc2)CCN(c2ncnc3nc[nH]c23)C1	none
CCOC(=O)c1c(C)oc2c1c(C(c1ccccc1)N1CCOCC1)c(O)c1ccccc12 (configuration not stated)	D2 PAM-1 inconclusive, D2 antag 57
COc1ccc(F)cc1C(=O)C1CCCN(Cc2cn(C)c3ccccc23)C1 (configuration not stated)	D2 antag 78.1
COc1ccc(CCNC(=O)C(NS(=O)(=O)c2ccc3c(c2)CCN3C(C)=O)C(C)C)cc1OC (configuration not stated)	D2 PAM-2 32 (no result: D2 PAM-1, D2 ag-2)
COC(=O)c1[nH]c2c(c1C)C(=O)CC(c1ccc(OC)c(OC)c1)C2 (configuration not stated)	none (no result: D2 ag-1, D2 PAM-2, D2 antag)
NC(=O)c1ccsc1NC(=O)COC(=O)c1ccccc1NCc1ccco1	none
Cc1cc(N2CCC(N(C)C3CCCC3)CC2)nc2cc(O)ccc12	D2 antag 48
CCOC(=O)C1CCN(C(=S)NC2CCCC2)CC1	D2 antag 34
O=C(O)CC/C(=N\Nc1ccc(S(=O)(=O)N2CCOCC2)cc1[N+](=O)[O-])c1cccs1	D2 antag 30
CC(=O)C1=NN(c2ccccc2)C(c2ccc3c(c2)OCO3)N1c1ccc(N2CCOCC2)cc1 (configuration not stated)	none (no result: D2 ag-1, D2 antag)
Cc1noc(C)c1CSc1nc2ccccc2s1	none (no result: D2 PAM-2)
CC(=O)N1c2ccc(S(=O)(=O)N(C)CC(=O)NC3CCCCC3C)cc2CC1C (configuration not stated)	D2 PAM-2 42
O=C(N/N=C/c1cccnc1)c1cc(-c2ccccc2Cl)nc2ccccc12	none
O=C(Nc1ccccc1)N1CCc2ccccc21	none
Cc1ccc(C(NC(=O)/C=C\c2ccc3c(c2)OCO3)C(=O)Nc2ccc3c(c2)OCO3)cc1 (configuration not stated)	none

Assay outcomes as filed in PubChem BioAssay.
